# Measured values from PubChem BioAssay (NCATS).
# Inconclusive results are not listed. Where a call stands in place of a potency, no number is given. A number with no mark means an inactive call. Calls of active or inactive are those of the source. Calls come from the whole dose curve; as a rule, active = well fitted curve in the direction sought with a large enough effect; inconclusive = small, poorly fitted or top-dose-only effect, or another doubt; inactive = no such curve, though single readings can be large; an effect the other way counts as inactive or inconclusive.
# Columns and labels:
# [1] = Viability qHTS for spleen associated tyrosine kinase inhibitor (SYKi) naive MV4-11 cells (AID 1963823); note: nearly all actives have a fitted effect of over 40% in size; note: potency is the fitted concentration of half-maximal effect
# Summary of the method: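 CellTiter-Glo luminescence, 10 min room-temperature incubation, gave viability. Cells: naive MV4-11 (500/well), treated 72 hr at 37 C, 5% CO2.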
# [2] = Viability qHTS for spleen associated tyrosine kinase inhibitor (SYKi) drug resistant MV4-11 cells (AID 1963824); note: nearly all actives have a fitted effect of over 35% in size; note: potency is the fitted concentration of half-maximal effect
# Summary of the method: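 SYK inhibitor-resistant MV4-11 AML cells, 500 per well, added to predispensed compounds and incubated 72 hr at 37 C, 5% CO2. Viability measured by CellTiter-Glo luminescence after 10 min at room temperature.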
# [3] = Quantitative highthroughput screen to assess conditional lethalithy of NOMO1 cells grown in RPMI1640 with untreated serum (RPMI+s) (AID 1963876); note: nearly all actives have a fitted effect of over 35% in size
# Summary of the method: (§1)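 Each medium arm—HPLM with 10% dialyzed FBS, or RPMI1640 with 5 mM glucose and 10% untreated or dialyzed FBS—was screened against an 11-point, 3-fold compound titration for 48 h at 37 °C, with CellTiter-Glo luminescence as endpoint.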
# [4] = Quantitative highthroughput screen to assess conditional lethalithy of NOMO1 cells grown in RPMI1640 with dialyzed fetal bovine serum (RPMI+ds) (AID 1963877); note: series mostly up to about 46 µM; nearly all actives have a fitted effect of over 30% in size
# Summary of the method: as §1
# [5] = Quantitative highthroughput screen to assess conditional lethalithy of NOMO1 cells grown in Human Plasma-Like Medium with dialyzed fetal bovine serum (HPLM+ds) (AID 1963878); note: nearly all actives have a fitted effect of over 35% in size
# Summary of the method: as §1
# [6] = Quantitative highthroughput screen to assess conditional lethalithy of P12 Ichikawa cells grown in Human Plasma-Like Medium with dialyzed fetal bovine serum (HPLM+ds) (AID 1963879); conditions: Potency: viability; note: series mostly up to about 46 µM; nearly all actives have a fitted effect of over 35% in size
# Summary of the method: as §1
# [7] = Quantitative highthroughput screen to assess conditional lethalithy of P12 Ichikawa cells grown in RPMI1640 with dialyzed fetal bovine serum (RPMI+ds) (AID 1963880); conditions: Potency: P12-Ichikawa viability; note: nearly all actives have a fitted effect of over 35% in size
# Summary of the method: as §1
# [8] = Quantitative highthroughput screen to assess conditional lethalithy of P12 Ichikawa cells grown in RPMI1640 with untreated serum (RPMI+s) (AID 1963881); conditions: Potency: viability
# Summary of the method: as §1
# [9] = Quantitative highthroughput screen to assess conditional lethalithy of SEM cells grown in Human Plasma-Like Medium with dialyzed fetal bovine serum (HPLM+ds) (AID 1963882)
# Summary of the method: as §1
# [10] = Quantitative highthroughput screen to assess conditional lethalithy of SEM cells grown in RPMI1640 with unreated serum (RPMI+s) (AID 1963883); note: nearly all actives have a fitted effect of over 35% in size
# Summary of the method: as §1
# [11] = Quantitative highthroughput screen to assess conditional lethalithy of SEM cells grown in RPMI1640 with dialyzed fetal bovine serum (RPMI+ds) (AID 1963884)
# Summary of the method: as §1
# [12] = Cellular viability qHTS for adrenocortical cancer (ACC) cell line SW-13 (AID 1963989); conditions: SW-13 ACC cells viability, CellTiter-Glo, 48 h; activity (max response): stronger effect = lower value;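 note: cells grown in serum-free medium with ITS supplement; nearly all actives have a fitted effect of over 65% in size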
# Summary of the method: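 Viability was read as CellTiter-Glo luminescence after 48 h compound treatment (up to 46 uM final) of SW-13 cells grown serum-free; titration curves were fit with a four-parameter logistic model to give IC50 and efficacy.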
# [13] = Cellular viability qHTS for adrenocortical cancer (ACC) cell line NCI-H295R (AID 1963990); note: nearly all actives have a fitted effect of over 60% in size
# Summary of the method: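 CellTiter-Glo ATP luminescence, read 48 h after compound addition, measured viability of NCI-H295R adrenocortical cells grown serum-free with ITS. Final concentrations spanned up to 46 uM. Data normalized to DMSO and doxorubicin, fitted for IC50 and maximal response.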
compound,measurement,setting,value
CC(/C=C/C=C(\C)C(=O)O[C@@H]1O[C@H](CO[C@@H]2O[C@H](CO)[C@@H](O)[C@H](O)[C@H]2O)[C@@H](O)[C@H](O)[C@H]1O)=C\C=C\C=C(C)\C=C\C=C(/C)C(=O)O[C@@H]1C[C@](O)(C(=O)O)C[C@@H](O)[C@H]1OC(=O)/C=C/c1ccc(O)c(O)c1,viability (% of control),[1],78.4% [at 9.25 µM]
same,"viability, % of control",[2],91.1% [at 9.25 µM]
O=C1N=C(O)S/C1=C\c1ccc2nccnc2c1,Potency,[1],13000 nM (active)
same,Potency,[2],13000 nM (active)
Cc1cc2c(c(=O)o1)C=C1CC[C@H]([C@H](C)Cn3cnc(=N)c4[nH]cnc43)C[C@@H]1O2,Potency,[1],inactive
same,Potency,[2],inactive
COc1cc(/C=C/C(=O)O[C@H]2C[C@@H]3C(C(=O)O)=CO[C@@H](O[C@@H]4O[C@H](CO)[C@@H](O)[C@H](O)[C@H]4O)[C@@H]3[C@H]2C)ccc1O,Potency,[1],inactive
same,Potency,[2],inactive
CC1OC(O[C@@H]2[C@H](O)[C@@H](OC3OC(CO)C(O)C(O)C3O)[C@H](OC(=O)[C@]34CCC(C)(C)C[C@H]3C3=CCC5[C@@]6(C)CC[C@H](O[C@@H]7O[C@H](C(=O)O)[C@@H](O)[C@H](O[C@@H]8OC[C@@H](O)[C@H](O)[C@H]8O)[C@H]7O[C@@H]7O[C@H](CO)[C@H](O)[C@H](O)[C@H]7O)[C@@](C)(C=O)C6CC[C@@]5(C)[C@]3(C)C[C@H]4O)O[C@@H]2C)C(O)C(O)C1OC1OCC(O)C(O)C1O (stereo partly specified),viability (% of control),[1],87.4% [at 4.97 µM]
same,"viability, % of control",[2],89.9% [at 4.97 µM]
NC(=O)C(O[C@@H]1O[C@H](CO[C@@H]2O[C@H](CO)[C@@H](O)[C@H](O)[C@H]2O)[C@@H](O)[C@H](O)[C@H]1O)c1ccccc1 (stereo partly specified),Potency,[1],inactive
same,Potency,[2],inactive
Cn1ccnc1CCOC(c1cc2nccc(C(=O)O)c2[nH]1)c1ccccc1Cl (stereo unspecified),Potency,[1],inactive
same,Potency,[2],inactive
O=C(/C=C/c1ccc(O)cc1)O[C@@H]1C[C@@](O)(C(=O)O)C[C@@H](O)[C@@H]1O,Potency,[1],inactive
same,Potency,[2],inactive
C[C@@H]1O[C@@H](OC[C@H]2O[C@@H](OC(CCCCc3ccc(O)cc3)CCc3ccc(O)cc3)[C@H](O)[C@@H](O)[C@@H]2O)[C@H](O)[C@H](O)[C@H]1O (stereo partly specified),Potency,[1],inactive
same,Potency,[2],inactive
N#Cc1cc([N+](=O)[O-])c2sc(C(N)=O)[n+]([O-])c2c1,Potency,[1],1840 nM (active)
same,Potency,[2],1640 nM (active)
Cc1cc(Nc2cc(C)c(C#N)c(NC(C)CCCC(C)(C)O)n2)n[nH]1 (stereo unspecified),Potency,[1],259 nM (active)
same,Potency,[2],411 nM (active)
O=c1ccn(C2OC(CO)C(O)C2O)c(=O)[nH]1 (stereo unspecified),Potency,[1],inactive
same,Potency,[2],2060 nM (active)
CC(C)[C@@](C)(O)[C@@H]1CN(c2nc(-c3[nH]nc4ncccc34)c(F)cc2Cl)CCN1,Potency,[1],366 nM (active)
same,Potency,[2],731 nM (active)
CCNC(=O)[C@@H]1CCCN1C(=O)[C@H](CCCN=C(N)N)NC(=O)[C@H](CC(C)C)NC(=O)[C@@H](CC(C)C)NC(=O)[C@H](Cc1ccc(O)cc1)NC(=O)[C@H](CO)NC(=O)[C@H](Cc1c[nH]c2ccccc12)NC(=O)[C@H](Cc1cnc[nH]1)NC(=O)[C@@H]1CCC(=O)N1,Potency,[1],inactive
same,Potency,[2],7090 nM (active)
CCOc1nc2c(N)ncnc2n1CC,Potency,[1],inactive
same,Potency,[2],inactive
COC(=O)[C@H](O)[C@H]1C(C)(C)[C@H](OC(=O)C(C)C)[C@@]2(O)C(=O)[C@]1(C)C1CC[C@]3(C)C(CC(=O)O[C@H]3c3ccoc3)[C@]13O[C@@H]32 (stereo partly specified),Potency,[1],inactive
same,Potency,[2],inactive
COc1cc(C(C)=O)ccc1O[C@@H]1O[C@H](CO[C@@H]2O[C@@H](C)[C@H](O)[C@@H](O)[C@H]2O)[C@@H](O)[C@H](O)[C@H]1O,Potency,[1],inactive
same,Potency,[2],inactive
CC(=O)N[C@H]1CCN(c2ccc(C3=NOC(CN[S+](=O)([O-])C(C)C)C3)cc2F)C1 (stereo partly specified),Potency,[1],inactive
same,Potency,[2],13000 nM (active)
Cc1ncc([N+](=O)[O-])n1CCO,Potency,[1],inactive
same,Potency,[2],inactive
same,Potency,[3],inactive
same,Potency,[4],inactive
same,Potency,[5],inactive
same,Potency,[6],inactive
same,Potency,[7],inactive
same,Potency,[8],inactive
same,Potency,[9],inactive
same,Potency,[10],inactive
same,Potency,[11],inactive
same,activity (max response),[12],-0.254%
same,Potency,[13],inactive
Cc1ccc(S(=O)(=O)N[C@@H](Cc2ccccc2)C(=O)CCl)cc1,Potency,[1],9340 nM (active)
same,Potency,[2],8330 nM (active)
same,Potency,[3],inactive
same,Potency,[4],inactive
N#Cc1cc(NC(=O)Nc2nnc(-c3ccncc3)s2)ccc1-c1cn[nH]c1,Potency,[1],inactive
same,Potency,[2],inactive
same,Potency,[3],inactive
same,Potency,[4],inactive
same,Potency,[5],inactive
same,Potency,[6],inactive
same,Potency,[7],inactive
same,Potency,[8],inactive
same,Potency,[9],inactive
same,Potency,[10],inactive
same,Potency,[11],inactive
same,activity (max response),[12],13.8%
same,Potency,[13],inactive
